Values without a mark were called inactive. Active and inactive are the calls of the source.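 The calls were made as follows, unless noted: active = mean inhibition above 46.5%, the solvent-only control mean plus 3 SD; inactive = the rest.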
Tests used:
[1] = tested on: transactivating tegument protein VP16 (Human herpesvirus 1); experiment: VP16 transactivation reporter inhibitors, counter-screen for SRC2 inhibitor project, cell-based, luminescence, single concentration (AID 652007; in the data active = inhibition above about 36%); conditions: cell-based VP16 transactivation luciferase reporter, at 8.9 µM, active compounds read high
[2] = target: Nuclear receptor coactivator 2 (Homo sapiens) (UniProt Q15596); experiment: SRC2 coactivator transcriptional activity inhibitors, confirmation, cell-based, luminescence, HEK293, triplicate (AID 652008); conditions: HEK293 GAL4-SRC2 luciferase reporter, at 8.9 µM, active compounds read high;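 also: 0% = DMSO-treated cells and 100% = Gossypol at 36 µM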
Chain of Nuclear receptor coactivator 2 (Homo sapiens) (Q15596 whole entry, looked up, the tested form may be a part): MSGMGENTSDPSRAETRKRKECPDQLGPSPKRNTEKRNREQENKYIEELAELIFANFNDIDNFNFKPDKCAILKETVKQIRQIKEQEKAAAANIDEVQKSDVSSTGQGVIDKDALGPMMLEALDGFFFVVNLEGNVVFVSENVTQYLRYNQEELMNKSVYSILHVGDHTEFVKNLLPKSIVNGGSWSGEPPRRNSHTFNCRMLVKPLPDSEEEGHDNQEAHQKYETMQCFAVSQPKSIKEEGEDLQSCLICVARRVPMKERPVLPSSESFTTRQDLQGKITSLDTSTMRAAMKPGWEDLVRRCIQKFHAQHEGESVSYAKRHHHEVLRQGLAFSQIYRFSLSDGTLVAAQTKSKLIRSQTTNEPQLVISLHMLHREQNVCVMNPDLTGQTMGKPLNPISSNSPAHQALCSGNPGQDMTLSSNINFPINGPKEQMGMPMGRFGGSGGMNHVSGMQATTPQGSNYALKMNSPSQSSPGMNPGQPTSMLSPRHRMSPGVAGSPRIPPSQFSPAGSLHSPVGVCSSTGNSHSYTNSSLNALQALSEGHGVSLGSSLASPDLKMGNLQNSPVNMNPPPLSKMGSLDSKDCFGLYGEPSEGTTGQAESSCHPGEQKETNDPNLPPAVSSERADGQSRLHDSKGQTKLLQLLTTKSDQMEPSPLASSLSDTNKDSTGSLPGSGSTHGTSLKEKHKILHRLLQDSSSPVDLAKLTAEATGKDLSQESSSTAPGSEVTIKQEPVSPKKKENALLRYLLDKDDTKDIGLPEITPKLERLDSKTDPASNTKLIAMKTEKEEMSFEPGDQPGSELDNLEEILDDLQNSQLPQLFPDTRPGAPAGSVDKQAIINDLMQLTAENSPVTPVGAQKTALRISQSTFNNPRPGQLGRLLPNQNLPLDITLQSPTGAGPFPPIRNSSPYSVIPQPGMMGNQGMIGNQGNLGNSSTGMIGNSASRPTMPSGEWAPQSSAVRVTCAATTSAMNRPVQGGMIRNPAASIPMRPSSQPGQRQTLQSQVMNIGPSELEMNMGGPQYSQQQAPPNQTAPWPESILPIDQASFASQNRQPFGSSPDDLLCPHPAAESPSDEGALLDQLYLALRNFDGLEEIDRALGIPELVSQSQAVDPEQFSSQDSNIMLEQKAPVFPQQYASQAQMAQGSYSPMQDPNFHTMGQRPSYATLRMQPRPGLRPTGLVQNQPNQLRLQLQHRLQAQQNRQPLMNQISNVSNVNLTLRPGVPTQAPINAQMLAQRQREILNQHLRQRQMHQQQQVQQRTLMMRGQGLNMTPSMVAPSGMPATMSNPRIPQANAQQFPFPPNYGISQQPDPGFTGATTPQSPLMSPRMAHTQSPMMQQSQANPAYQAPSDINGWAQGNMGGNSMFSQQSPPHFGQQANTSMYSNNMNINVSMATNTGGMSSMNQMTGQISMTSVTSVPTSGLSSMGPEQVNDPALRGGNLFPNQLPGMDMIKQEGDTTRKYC

O=C(O)c1cccc(CSc2nnc(-c3ccc(Cl)cc3)o2)c1
inhibition [1]: 41.3% (active)
inhibition [2]: 43.1%

CCOC(=O)c1c(NC(=O)C2=COCCO2)sc2c1CCN(C(=O)OC)C2
inhibition [1]: 3.45%
inhibition [2]: 8.72%

O=S(=O)(c1ccc(Cl)cc1)N1CCCC1c1nc(-c2ccc(Cl)cc2)no1 (stereo unspecified)
inhibition [1]: -5.4%
inhibition [2]: -14.7%

Cc1nc(NCc2ccco2)c2c(C)c(C)sc2n1
inhibition [1]: 12%
inhibition [2]: 38%

CCOC(=O)C1=CCN(S(=O)(=O)c2ccc(C)cc2)C1c1ccccc1F (stereo unspecified)
inhibition [1]: -19.3%
inhibition [2]: -7.88%

CC(C)(C)c1ccc(OCCC(=O)OCC(=O)NC2CC2)cc1
inhibition [1]: 23.8%
inhibition [2]: 2.38%

CCOC(=O)[C@H]1[C@H]2COc3ccc(Br)cc3[C@@H]2N2C(=O)CN(Cc3ccco3)C(=O)[C@@]12C
inhibition [1]: 0.08%
inhibition [2]: -14.4%

C=CCc1cccc2cc(C(=O)Nc3ccc(CC(=O)O)cc3)c(=O)oc12
inhibition [1]: 12%
inhibition [2]: 25.6%

CCc1cc(CNC(=O)c2ccc3nc(Cc4ccc(OC)c(OC)c4)oc3c2)on1
inhibition [1]: 9.61%
inhibition [2]: 26.6%

CCCCN(CCCNC(=S)NCCCc1cnc[nH]1)c1ccc(Br)cn1
inhibition [1]: -7.99%
inhibition [2]: 39.1%

c1ccc(-n2nnnc2Oc2ccc(-n3ccnc3)cc2)cc1
inhibition [1]: -16.2%
inhibition [2]: 1.01%

Cc1ccc(C(=O)Nc2ccc3ccccc3c2)cc1
inhibition [1]: -57.4%
inhibition [2]: 12.1%

COc1cc(/C=C2\CC/C(=C\c3cc(OC)c(O)c(OC)c3)C2=O)cc(OC)c1O
inhibition [1]: -70.7%
inhibition [2]: -13%

CCOC(=O)c1[nH]c(=S)n(-c2ccccc2)c1C(=O)OCC
inhibition [1]: -1.17%
inhibition [2]: -17.4%

Cc1ccc(S(=O)(=O)CC(=O)N(CCCN(C)C)c2nc3ccc(C)cc3s2)cc1
inhibition [1]: -1.57%
inhibition [2]: 15.1%

CC(C)C(=O)Nc1cccc2nsnc12
inhibition [1]: -7.28%
inhibition [2]: 5.54%

CCOc1ccc(-n2nc3ccc(N)cc3n2)cc1
inhibition [1]: -14.3%
inhibition [2]: 66% (active)

CCOC(=O)C1CCN(S(=O)(=O)c2ccc(NC(=O)OC)cc2)CC1
inhibition [1]: -1.65%
inhibition [2]: -1.21%

CN(Cc1ccc(Cl)s1)C(=O)CCl
inhibition [1]: 14.2%
inhibition [2]: 22%

O=c1[nH][nH]c(-c2ccccc2O)c1C(C[N+](=O)[O-])c1ccc(Br)cc1 (stereo unspecified)
inhibition [1]: 24.3%
inhibition [2]: -0.61%

Cc1c(C)n(Cc2ccccc2)c2ncnc(Cl)c12
inhibition [1]: 19.1%
inhibition [2]: 39.9%

CN(C)c1ccc(/C=C2\SC(=O)N(CCc3nnc(N)s3)C2=O)cc1
inhibition [1]: -23.4%
inhibition [2]: 27.1%

COc1cccc(NC(=O)Nc2nnc(CC(=O)Nc3ccccc3)s2)c1
inhibition [1]: -11%
inhibition [2]: 21.1%

O=C(O)CCC(=O)Nc1ccc(NC(=O)c2ccc(Cl)cc2Cl)c(Cl)c1
inhibition [1]: -5.8%
inhibition [2]: -2.71%

COC(=O)Cc1ccc(NC(=O)c2ccccc2Cl)cc1
inhibition [1]: -35.8%
inhibition [2]: 8.14%

CC(C)(C)c1ccc(/C=C/C(=O)NCCCN2CCOCC2)cc1
inhibition [1]: -13.2%
inhibition [2]: 4.98%

CS(=O)(=O)N(Cc1ccccc1Cl)c1ccc(C(=O)NCc2cccnc2)cc1
inhibition [1]: -10.9%
inhibition [2]: 35.5%

COc1ccc(CNCc2ccc(C(F)(F)F)cc2)cc1OC
inhibition [1]: 0.19%
inhibition [2]: -3.81%

CCOC(=O)c1c(C)[nH]c(C(=O)Nc2ccc(NC(C)=O)cc2)c1C
inhibition [1]: 6.79%
inhibition [2]: 8.17%

CCc1ccc(/C=C2\SC(=S)N(CCCC(=O)N3CCN(C)CC3)C2=O)cc1
inhibition [1]: -9.42%
inhibition [2]: 11.9%

Cc1ccc(NC(=O)C2CCN(S(=O)(=O)c3ccc(N4CCCC4=O)cc3)CC2)cc1Cl
inhibition [1]: 31%
inhibition [2]: 46.4%

CCCN(CCC)Cc1c(C(=O)N/N=C/CCc2ccccc2)nnn1-c1nonc1N
inhibition [1]: -6.81%
inhibition [2]: -9.2%

Cc1nc2cc(-c3ccc(Cl)cc3)nn2c(C)c1CCC(=O)NC(C)c1ccc2c(c1)OCCO2 (stereo unspecified)
inhibition [1]: -10.9%
inhibition [2]: 72.8% (active)

COc1cc(Cn2c3ccc(NC(=O)CC(C)c4ccccc4)cc3c(=O)n2C)ccc1F (stereo unspecified)
inhibition [1]: -0.16%
inhibition [2]: 2.27%

CCC(Cc1ccccc1)NC(=O)C1CCN(c2nn3c(=O)cc(C)nc3s2)CC1 (stereo unspecified)
inhibition [1]: -17.6%
inhibition [2]: -18.8%

CN(C)c1ccc(NC(=S)c2ccccn2)cc1
inhibition [1]: 1.77%
inhibition [2]: 59.6% (active)

CCc1sc(NC(=O)CN2CCOCC2)nc1-c1ccccc1
inhibition [1]: -0.48%
inhibition [2]: -0.93%

Nn1cnnc1SCC(=O)N1CCc2ccccc2C1
inhibition [1]: 3.54%
inhibition [2]: -22.3%

COc1cc(CNc2ccc3[nH]c(=O)[nH]c3c2)cc(Br)c1OCc1ccc(F)cc1
inhibition [1]: 1.78%
inhibition [2]: 29.9%

Cc1[nH]nc(-c2cccnc2)c1N=NN(C)C
inhibition [1]: 10.9%
inhibition [2]: 41.1%

O=C(CCCCl)NC(=S)Nc1cc(C(F)(F)F)ccc1N1CCOCC1
inhibition [1]: -12.4%
inhibition [2]: -9.88%

Nn1c(SCC(=O)Nc2cc(C(F)(F)F)ccc2Cl)nncc1=O
inhibition [1]: 3.78%
inhibition [2]: -1.26%

CCOC(=O)C(=Cc1ccc(-n2cncn2)cc1)C(=O)OCC
inhibition [1]: 15.5%
inhibition [2]: 24.5%

CCc1ccc(C=C2SC(=S)N(CCCC(=O)Nc3ccc(C(=O)O)cc3)C2=O)cc1
inhibition [1]: -9.93%
inhibition [2]: -5.86%

Cc1ccc(NC(=O)Cn2cccc2C2=NC(c3ccccc3)CO2)cc1C (stereo unspecified)
inhibition [1]: -8.04%
inhibition [2]: -4.44%

COc1ccc(/C=C2\SC(=S)N(CCCC(=O)N3CCOCC3)C2=O)cc1
inhibition [1]: 45.9% (active)
inhibition [2]: 35.5%

CCOc1cccc(NC(=O)C2CC(=O)N(c3ccc(F)cc3)C2)c1 (stereo unspecified)
inhibition [1]: 6.75%
inhibition [2]: -14.1%

Cc1cccc(N2CC(C(=O)NC3CCCCCC3)CC2=O)c1C (stereo unspecified)
inhibition [1]: -3.4%
inhibition [2]: -3.61%

COc1ccc(-n2c(-c3ccccc3)c[n+]3c2CCC3)cc1
inhibition [1]: 6.63%
inhibition [2]: 36%

CC(C)=CCC[C@@]1(C(=O)O)[C@H]2CC=C(CO)[C@@H]1CC/C(C)=C/CC/C(C)=C/C2
inhibition [1]: 14.6%
inhibition [2]: 17.2%

COC(=O)C1=C(C)N(Cc2ccccc2C(F)(F)F)C(=NCc2ccccc2)NC1c1ccc(Cl)cc1 (stereo unspecified)
inhibition [1]: 2.66%
inhibition [2]: 1.39%

CNC(=O)c1nnsc1S(=O)(=O)c1ccc(Cl)cc1
inhibition [1]: 49.1% (active)
inhibition [2]: 49.1% (active)

CCn1ccnc1CNC(=O)C1CCC(=O)N(Cc2ccccc2F)C1 (stereo unspecified)
inhibition [1]: -4.87%
inhibition [2]: -23.7%

Cc1ccc2nc(-c3ccc4c(c3)OCCO4)cn2c1
inhibition [1]: 58.9% (active)
inhibition [2]: 88.3% (active)

O=C(NN1CCOCC1)c1ccco1
inhibition [1]: -7.57%
inhibition [2]: -31.5%

CC(=O)NCCOc1nc(N2CCCCC2)nc(N2CCCCC2)n1
inhibition [1]: 0.94%
inhibition [2]: 12.1%

COc1ccc(C(=O)O/N=C(\N)c2ccccn2)cc1
inhibition [1]: -70.2%
inhibition [2]: 30%

COCCNC(=O)CN(C(=O)c1ccc(N2CCCC2)nc1)c1ccc(F)c(Cl)c1
inhibition [1]: -5.77%
inhibition [2]: -19.2%

Cc1ccc(S(=O)(=O)/N=C(\N)c2ccc(F)cc2)cc1
inhibition [1]: 5.17%
inhibition [2]: -14.9%

CCOc1ccccc1N1CCN(C(=O)c2cc(-c3cc(OC)ccc3OC)nc3ccccc23)CC1
inhibition [1]: -6.34%
inhibition [2]: 14.4%

CSC1=C(C#N)C(c2ccc3c(c2)OCO3)C2=C(CCCC2=O)N1 (stereo unspecified)
inhibition [1]: 0.63%
inhibition [2]: -1.64%

O=C(NC1=NCCS1)C1COc2ccccc2O1 (stereo unspecified)
inhibition [1]: 29.5%
inhibition [2]: 47.7% (active)

O=C(Nc1ccc2nc3n(c(=O)c2c1)CCCCC3)c1c(F)ccc([N+](=O)[O-])c1F
inhibition [1]: 83% (active)
inhibition [2]: 75.5% (active)

COc1ccccc1N1CCN(C(CNC(=O)c2ccco2)c2cccnc2)CC1 (stereo unspecified)
inhibition [1]: -7.16%
inhibition [2]: -4.45%

O=C(c1ccco1)N1CCN(C(=O)N2c3ccccc3Sc3ccccc32)CC1
inhibition [1]: 6.34%
inhibition [2]: 14.1%

CC(C)(C)n1nc2c(c1NC(=O)c1cc([N+](=O)[O-])ccc1Cl)CS(=O)(=O)C2
inhibition [1]: 25.2%
inhibition [2]: 47.5% (active)

COC(=O)c1ccc(CN2CCc3ccc(NC(=O)c4ccncc4)cc3C2)cc1
inhibition [1]: -9.32%
inhibition [2]: 26.8%

CCN(CC)S(=O)(=O)c1ccc(Cl)c(NC(=O)COc2ccc(OC)cc2[N+](=O)[O-])c1
inhibition [1]: -24.3%
inhibition [2]: -28.8%

CC(OC(=O)C1CCCCC1)C(=O)Nc1cccc([N+](=O)[O-])c1 (stereo unspecified)
inhibition [1]: -0.78%
inhibition [2]: 9.77%

CN(C)S(=O)(=O)c1cccc(NC(=O)CSc2ncnc3ccccc23)c1
inhibition [1]: 7.54%
inhibition [2]: 29.7%

CC1=CC(C)(C)Nc2ccc(OC(=O)c3cccnc3)cc21
inhibition [1]: -32.4%
inhibition [2]: 39.7%

Cc1c(CCC(=O)N[C@@H](C)C(=O)O)c(=O)oc2c(C)c3oc4c(c3cc12)CCCC4
inhibition [1]: 25%
inhibition [2]: 27.4%

CC(C)C[C@@H]1COc2cc(Br)ccc2S(=O)(=O)N1Cc1cn(CCC2OCCCO2)nn1
inhibition [1]: -3.85%
inhibition [2]: 3.37%

Reference: PubChem BioAssay
